# In PubChem BioAssay (NCATS):
# Records with an inconclusive call do not appear. Calls of active or inactive are those of the source. The call rests on the fitted dose curve; in most records, active means well fitted cell-killing curve with a large enough effect; inconclusive means small, poorly fitted or top-dose-only effect; inactive means flat fitted curve, though single readings scatter.
# Assay: qHTS assay to identify small molecule inhibitors of chordoma cells - UCH-2 (AID 1259356)
# Details: UCH-2 chordoma viability, CellTiter-Glo ATP luminescence, 48 h; series mostly up to 46.1 µM
# Description: NIH Chemical Genomics Center [NCGC]
# Chordoma is a rare and slow growing tumor that can occur anywhere along the spine, from the base of the skull to the tailbone. Current treatment options for chordoma is surgery and radiation therapy for those who are not candidates for surgery. But chordomas tend to return in the same location or surrounding areas of the original tumor after surgery and/or radiation. Chemotherapy can slow down the progression of the tumor. As chordoma is slow growing, the general cytotoxic agents that kill fast growing cells are ineffective, and some patients have been reported to respond to molecularly targeted drugs.
# NCATS Pharmaceutical Collection (NPC) containing approximately 3000 clinically approved and investigational drugs were used to screen at 15 concentrations in a chordoma cell lines, UCH-2, to identify small molecule compounds that can inhibit chordoma cell growth.
# NCGC Assay Protocol Summary:
# Human chordoma cell line UCH-2 was dispensed at 800 per well in 4uL of culture medium into white solid bottom 1536-well plates (Corning Life Sciences, Corning, NY) using a Multidrop Combi (Thermo Scientific, Waltham, MA) dispenser. The assay plates were incubated at 37 C and 5% CO2 for an overnight, and then 23nL of compounds dissolved in DMSO and positive control were transferred using a Pintool station (Wako, San Diego, CA). Compound treatment was followed by the addition of 1uL of the combination compounds (1uM Auranofin, 500nM each of Camptothecin, Doxorubicin, Rubitecan, and Topotecan) and assay medium to each well of the assay plates using Flying Reagent Dispenser (FRD, Aurora Discovery, San Diego, CA). The assay plates were incubated at 37 C and 5% CO2 for 48hr. Then 5uL of CellTiter-Glo reagent (Promega Corporation, Madison, WI) was added to each well of the assay plates using FRD. After 30min incubation at room temperature, the luminescence signal was quantified using a ViewLux plate reader (PerkinElmer, Shelton, CT).
row,Structure (SMILES),outcome
1,CCCCCCCCCCCCCCCCCCOCC(O)CO (stereo not given),inactive
2,NC(CSCC(=O)O)C(=O)O (stereo not given),inactive
3,CC(=O)Nc1ccc(/C=N/NC(N)=S)cc1,inactive
4,C[C@@H]1CN(c2c(F)c(F)c3c(=O)c(C(=O)O)cn(C4CC4)c3c2F)C[C@H](C)N1,inactive
5,CNC(=O)Oc1ccc2c(c1)[C@]1(C)CCN(C)[C@@H]1N2C,inactive
6,CC1(C)OC(=O)NC1=O,inactive
7,Cc1cc(O)cc2c1O[C@](C)(CCC[C@H](C)CCC[C@H](C)CCCC(C)C)CC2,inactive
8,N[C@H](C(=O)O)c1ccc(O)cc1,inactive
9,COc1cc(C(=O)N2CCOCC2)cc(OC)c1OC,inactive
10,COc1cc(C)c(Cc2cnc(N)nc2N)cc1OC,inactive
11,[O-][n+]1cccc(CO)c1,inactive
12,CC(O)CN(CCN(CC(C)O)CC(C)O)CC(C)O (stereo not given),inactive
13,Cc1cccc(Nc2cc(Cl)nc(SCC(=O)O)n2)c1C,inactive
14,Nc1ccc(S(=O)(=O)Nc2ccc(Cl)nn2)cc1,inactive
15,CC(=O)c1ccc2c(c1)N(CCCN(C)C)c1ccccc1S2,inactive
16,Cc1ncc(COP(=O)(O)O)c(C=O)c1O,inactive
17,CCCn1cnc2c1c(=O)n(CCCCC(C)=O)c(=O)n2C,inactive
18,CCn1cc(C(=O)O)c(=O)c2cnc(N3CCNCC3)nc21,inactive
19,[Cl][In]([Cl])[Cl],inactive
20,NC(=O)NNc1ccccc1,inactive

row,Structure (SMILES),outcome
1,C[C@]12C[C@H](O)[C@H]3[C@@H](CCC4=CC(=O)CC[C@@]43C)[C@@H]1CC[C@@H]2C(=O)CO,inactive
2,Nc1ncnc2c1ncn2[C@@H]1O[C@H](CO)[C@@H](O)[C@H]1O,inactive
3,O=C1Nc2ccc(Cl)cc2[C@@](C#CC2CC2)(C(F)(F)F)O1,inactive
4,O=c1[nH]cnc2c1ncn2[C@@H]1O[C@H](CO)[C@@H](O)[C@H]1O,inactive
5,CCCCN(CCCC)CCCOC(=O)c1ccc(N)cc1,inactive
6,CC(O)COc1ccccc1 (stereo not given),inactive
7,Cc1cccc(C)c1NC(=O)CN(CC(=O)O)CC(=O)O,inactive
8,CNCCC(Oc1ccc(C(F)(F)F)cc1)c1ccccc1 (stereo not given),inactive
9,Cc1cc2c(cc1S(N)(=O)=O)S(=O)(=O)CCC2,inactive
10,COc1ccc(S(=O)(=O)Nc2nnc(CC(C)C)s2)cc1,inactive
11,CC(=O)NC(Cc1ccccc1)C(=O)O (stereo not given),inactive
12,C[C@@H](O)[C@H](N)C(=O)O,inactive
13,CC(CN1c2ccccc2Sc2ccccc21)N(C)C (stereo not given),inactive
14,CC(=O)Oc1c(C)c(C)c2c(c1C)CC[C@@](C)(CCC[C@H](C)CCC[C@H](C)CCCC(C)C)O2,inactive
15,CC(=O)O[C@@]12CO[C@@H]1C[C@H](O)[C@@]1(C)C(=O)[C@H](O)C3=C(C)[C@@H](OC(=O)[C@H](O)[C@@H](NC(=O)OC(C)(C)C)c4ccccc4)C[C@@](O)([C@@H](OC(=O)c4ccccc4)[C@H]21)C3(C)C,inactive
16,OCCN1CCN(CCCN2c3ccccc3Sc3ccc(Cl)cc32)CC1,inactive
17,C#CCN(C)Cc1ccccc1,inactive
18,O=C1OC(OC(=O)c2cccnc2Nc2cccc(C(F)(F)F)c2)c2ccccc21 (stereo not given),inactive
19,Cc1ncc([N+](=O)[O-])n1CC(O)CCl (stereo not given),inactive
20,CCCCCCCCCCCCOS(=O)(=O)O,inactive
